Data on 9 compounds can be found in article PMC5540273 (PLoS ONE, 2017).

Structures are written as SMILES.

Among the test systems are AAK1; ABL1-nonphosphorylated; ABL1-phosphorylated; ABL2; ACVR1B; ACVR1; ACVR2A; ACVR2B; ACVRL1; ADCK4; AKT1; AKT2; AKT3; ALK; ANKK1.
What all share (details): concentration: 1 μM, replicates: in singlicate; n = 1
Another assay deals with T1, ADCK3.
T1 construct: gene CABC1

The next assay concerns T2, AMPK-alpha1.
T2 construct: gene PRKAA1

In a further assay the test system is T3, AMPK-alpha2.
T3 construct: gene PRKAA2

For the next assay, the system named is T4, ARK5.
T4 construct: gene NUAK1

The test system of the next assay is T5, ASK1.
T5 construct: gene MAP3K5
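Note: KINOMEscan kinase panel screen.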

In the case of `Cc1ccc(-c2ccc3occ(-c4ccc(S(C)=O)cc4)c3c2)nn1` (stereo not drawn), the “%Inh” value in the assay on AAK1 is 15%; in the assay with ABL1-nonphosphorylated, 35%; with ABL1-phosphorylated, 29%; with ABL2, 0%; in the assay with ACVR1B, 7%; in the assay with ACVR1 it was 0%. For the same compound, the “%Inh” value in the assay with ACVR2A stood at 0%; in the assay with ACVR2B, 0%; with ACVRL1, 20%; in the assay with ADCK3, 0%; in the assay with ADCK4 it was 0%; with AKT1 it was 2%. The “%Inh” value came to 12% in the assay with AKT2; 9% in the assay on AKT3; 0% with ALK; 0% with AMPK-alpha1; 1% in the assay with AMPK-alpha2; 0% with ANKK1. Besides, the “%Inh” value in the assay with ARK5 is 16%; with ASK1 it was 0%.

Regarding `Cc1cc(-c2c(-c3ccc(F)cc3)ncn2CCCN2CCOCC2)nc(N)n1` [SB-222517], the “%Inh” value in the assay with AAK1 is on record as 14%; with ABL1-nonphosphorylated it was 37%; in the assay with ABL1-phosphorylated, 18%; with ABL2 it was 0%; with ACVR1B, 21%; in the assay with ACVR1, 0%. Moreover, the “%Inh” value was determined as 0% in the assay on ACVR2A; 0% with ACVR2B; 0% in the assay on ACVRL1; 1% in the assay with ADCK3; 0% with ADCK4; 16% in the assay with AKT1. Besides, the “%Inh” value in the assay with AKT2 is 0%; with AKT3, 23%; in the assay on ALK, 0%; in the assay on AMPK-alpha1 it was 10%; in the assay with AMPK-alpha2 it was 27%; in the assay with ANKK1, 0%. Moreover, the “%Inh” value in the assay on ARK5 and in the assay with ASK1 was 0% throughout.

As to `O=C(Nc1n[nH]c2nc(-c3ccccc3O)ccc12)C1CC1` [SB-711880], the “%Inh” value with AAK1 is reported as 17%; in the assay with ABL1-nonphosphorylated, 68%; in the assay on ABL1-phosphorylated, 44%; in the assay with ABL2, 55%; with ACVR1B, 0%; with ACVR1, 0%. Also, the “%Inh” value in the assay with ACVR2A came to 0%; in the assay with ACVR2B, 0%; with ACVRL1 it was 0%; in the assay with ADCK3 it was 3%; in the assay with ADCK4 it was 17%; in the assay with AKT1, 0%. Besides, the “%Inh” value is recorded as 0% in the assay with AKT2; 0% in the assay on AKT3; 0% in the assay on ALK; 90% in the assay with AMPK-alpha1; 0% with AMPK-alpha2; 0% in the assay with ANKK1. The “%Inh” value with ARK5 and with ASK1 was 0% throughout.

Regarding `Nc1ncc(-c2ccc3nccc(-c4ccncc4)c3c2)cc1S(=O)(=O)N1CCCCC1` [GSK1693850], the “%Inh” value in the assay with AAK1 is reported as 0%; with ABL1-nonphosphorylated, 0%; with ABL1-phosphorylated it was 0%; in the assay with ABL2 it was 9%; in the assay with ACVR1B, 0%; in the assay on ACVR1, 53%. The “%Inh” value is listed as 2% in the assay on ACVR2A; 9% in the assay on ACVR2B; 37% with ACVRL1; 65% with ADCK3; 33% in the assay on ADCK4; 0% with AKT1. In addition, the “%Inh” value in the assay with AKT2 is 1%; with AKT3, 0%; in the assay on ALK, 22%; in the assay with AMPK-alpha1, 0%; in the assay on AMPK-alpha2 it was 1%; with ANKK1, 35%. In addition, the “%Inh” value in the assay with ARK5 amounted to 0%; with ASK1, 14%.

For `Cc1ccc(Nc2ccnc(Nc3ccc(C)c(F)c3)n2)cc1O.Cl` [GW582868], the “%Inh” value came out at 0% in the assay with AAK1; 3% in the assay on ABL1-nonphosphorylated; 47% with ABL1-phosphorylated; 70% in the assay with ABL2; 0% in the assay with ACVR1B; 88% in the assay on ACVR1. The “%Inh” value in the assay on ACVR2A amounted to 53%; with ACVR2B it was 92.9%; in the assay with ACVRL1, 62%; in the assay on ADCK3 it was 14%; with ADCK4, 74%; with AKT1, 0%. For the same compound, the “%Inh” value in the assay on AKT2 came to 0%; with AKT3, 0%; in the assay on ALK, 38%; with AMPK-alpha1, 0%; with AMPK-alpha2 it was 0%; in the assay with ANKK1, 0%. For the same compound, the entries for the “%Inh” value in the assay on ARK5 and in the assay on ASK1 were 40% and 0%, respectively.

Regarding `CN(C)CCOc1ccc(-c2cc(-c3ccc(Cl)c(O)c3)c(-c3ccncc3)[nH]2)cc1.Cl.Cl` [SB-684387], the “%Inh” value with AAK1 worked out at 0%; with ABL1-nonphosphorylated it was 50%; in the assay on ABL1-phosphorylated it was 59%; in the assay with ABL2, 34%; in the assay with ACVR1B it was 90.5%; with ACVR1, 31%. In addition, the “%Inh” value with ACVR2A was found to be 0%; in the assay on ACVR2B, 51%; in the assay with ACVRL1, 0%; in the assay on ADCK3 it was 33%; in the assay with ADCK4 it was 21%; in the assay with AKT1, 0%. Besides, the “%Inh” value was 0% in the assay on AKT2; 55% with AKT3; 18% in the assay on ALK; 0% in the assay on AMPK-alpha1; 11% with AMPK-alpha2; 8% with ANKK1. In addition, the “%Inh” value is given as 1% in the assay with ARK5 and 15% in the assay with ASK1.

For the compound `NCCC(NC(=O)c1cc(Br)c(-c2ccnc3[nH]ccc23)s1)c1ccccc1.O=C(O)C(F)(F)F.O=C(O)C(F)(F)F` (stereo not drawn) [GSK1307810], the “%Inh” value was 66% in the assay on AAK1; 0% in the assay on ABL1-nonphosphorylated; 0% with ABL1-phosphorylated; 8% in the assay on ABL2; 43% in the assay with ACVR1B; 15% in the assay with ACVR1. Also, the “%Inh” value with ACVR2A came to 0%; with ACVR2B it was 0%; with ACVRL1, 0%; in the assay with ADCK3, 52%; in the assay on ADCK4 it was 60%; in the assay on AKT1, 91.6%. In addition, the “%Inh” value came out at 52% in the assay on AKT2; 87% in the assay with AKT3; 50% in the assay on ALK; 52% with AMPK-alpha1; 34% with AMPK-alpha2; 0% in the assay on ANKK1. In addition, the “%Inh” value in the assay on ARK5 worked out at 18%; in the assay on ASK1, 15%.

On to `Nc1cccc(-c2ccc3c(N)n[nH]c3c2)c1` [GSK2193613], for which the “%Inh” value is listed as 55% in the assay with AAK1; 34% with ABL1-nonphosphorylated; 37% in the assay with ABL1-phosphorylated; 21% in the assay on ABL2; 0% with ACVR1B; 11% in the assay on ACVR1. For the same compound, the “%Inh” value in the assay with ACVR2A is 0%; in the assay on ACVR2B, 19%; in the assay with ACVRL1, 0%; with ADCK3, 3%; in the assay on ADCK4, 16%; in the assay on AKT1, 0%. Also, the “%Inh” value with AKT2 worked out at 0%; with AKT3, 23%; with ALK, 0%; with AMPK-alpha1, 0%; in the assay on AMPK-alpha2, 16%; in the assay with ANKK1, 16%. Moreover, the “%Inh” value in the assay on ARK5 and in the assay with ASK1 was 0% each time.

Take `COc1cccc2c(-c3ccncc3)c(-c3ccc(F)cc3)nn12` [GW468513]: the “%Inh” value in the assay on AAK1 was determined as 10%; in the assay on ABL1-nonphosphorylated it was 0%; with ABL1-phosphorylated it was 0%; in the assay on ABL2, 5%; in the assay with ACVR1B it was 76%; in the assay on ACVR1, 31%. Besides, the “%Inh” value in the assay on ACVR2A is given as 0%; in the assay on ACVR2B, 3%; in the assay on ACVRL1 it was 3%; in the assay with ADCK3 it was 43%; with ADCK4, 38%; in the assay with AKT1, 0%. Also, the “%Inh” value with AKT2 stood at 34%; with AKT3, 5%; with ALK, 27%; in the assay on AMPK-alpha1, 0%; in the assay with AMPK-alpha2, 18%; in the assay with ANKK1 it was 11%. For the same compound, the “%Inh” value was 19% with ARK5 and 0% in the assay with ASK1.
